A short description of assay [1]: qHTS assay to identify small molecule antagonists of the sonic hedgehog signaling (Shh) pathway (AID 1259369). Note: nearly all actives have a fitted effect of over 45% in size. Note: potency is the fitted concentration of half-maximal effect. A digest of the protocol: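 NIH/3T3-derived Gli1-Luc reporter cells plated 4 h, dosed with compound, then stimulated with conditioned medium for 24 h at 37 C. Firefly luciferase luminescence read after 30 min with detection reagent at room temperature.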

Assay [2] in a line: qHTS assay to identify small molecule agonists of the androgen receptor (AR) signaling pathway in the presence of an antagonist - cell viability counter screen (AID 1259379; active = well fitted curve in the direction sought with a large enough effect in the repeat runs; an effect the other way counts as inactive or inconclusive;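 note: MDA-kb2 human breast cancer cells carrying an MMTV luciferase reporter; series mostly up to about 92 µM; nearly all actives have a fitted effect of over 25% in size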). A digest of the protocol: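 MDA-kb2 cells (MMTV-luciferase, AR/GR), 3,000/well, 5 h attachment, then 3.0 µM nilutamide (final) and compounds at 15 concentrations. Viability by CellTiter-Fluor fluorescence after 16 h at 37 °C, 0% CO2, in the reporter wells.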
(In qHTS, concentration-response curves come from the screen itself.)

Assay [3] in a line: qHTS assay to identify small molecule agonists of the estrogen receptor beta (ER-beta) signaling pathway - cell viability counter screen (AID 1259380; active = well fitted curve in the direction sought with a large enough effect in the repeat runs; an effect the other way counts as inactive or inconclusive; note: nearly all actives have a fitted effect of over 30% in size). A digest of the protocol:
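ER-beta-UAS-bla HEK293T cells in medium with 2% charcoal-stripped FBS, pre-incubated 6 hr, then treated 16 hr at 37C. Cytotoxicity read in the same wells by CellTiter-Glo luminescence after 30 min at room temperature.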

For assay [4], the target named is Estrogen receptor (Homo sapiens) (UniProt P03372). In words: qHTS assay to identify small molecule agonists of the estrogen receptor alpha (ER-alpha) signaling pathway in the presence of an antagonist (AID 1259383). Note: top concentration of the series differs between compounds; nearly all actives have a fitted effect of over 15% in size. The method in brief:
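VM7Luc4E2 cells express endogenous full-length ER-alpha with an ERE-luciferase reporter and were hormone-deprived for 5 days. Compounds at 15 concentrations were added with 10.0nM ICI-182,780 for 22hr at 37C. Luminescence was read with ONE-Glo.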

Assay [5] can be described thus: qHTS assay to identify small molecule agonists of the estrogen receptor alpha (ER-alpha) signaling pathway in the presence of an antagonist - cell viability counter screen (AID 1259386; active = well fitted curve in the direction sought with a large enough effect in the repeat runs; an effect the other way counts as inactive or inconclusive;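 note: series mostly up to about 92 µM; cells exposed to compounds for 22 h at 37 °C before the viability read; nearly all actives have a fitted effect of over 30% in size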). The method in brief: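 Cell viability in VM7Luc4E2 cells (endogenous full-length ER-alpha) measured by CellTiter-Fluor fluorescence in the same wells as the luciferase screen. Cells pre-cultured 5 days in charcoal-stripped serum, then treated 22 h with compounds at 15 concentrations plus 10.0nM ICI-182,780.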

In assay [6] the target is Progesterone receptor (Homo sapiens) (UniProt P06401). In words: qHTS assay to identify small molecule agonists of the progesterone receptor (PR) signaling pathway (AID 1346784). Note: nearly all actives have a fitted effect of over 30% in size. The method in brief: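 PR-UAS-bla HEK 293T cells carrying a UAS-driven beta-lactamase reporter were seeded in medium with 2% charcoal-stripped FBS, preincubated 6 hr at 37C, then exposed to compounds in DMSO for 16 hr; agonism was read by LiveBLAzer B/G FRET fluorescence.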
Chain of Progesterone receptor (Homo sapiens) (P06401 whole entry, looked up): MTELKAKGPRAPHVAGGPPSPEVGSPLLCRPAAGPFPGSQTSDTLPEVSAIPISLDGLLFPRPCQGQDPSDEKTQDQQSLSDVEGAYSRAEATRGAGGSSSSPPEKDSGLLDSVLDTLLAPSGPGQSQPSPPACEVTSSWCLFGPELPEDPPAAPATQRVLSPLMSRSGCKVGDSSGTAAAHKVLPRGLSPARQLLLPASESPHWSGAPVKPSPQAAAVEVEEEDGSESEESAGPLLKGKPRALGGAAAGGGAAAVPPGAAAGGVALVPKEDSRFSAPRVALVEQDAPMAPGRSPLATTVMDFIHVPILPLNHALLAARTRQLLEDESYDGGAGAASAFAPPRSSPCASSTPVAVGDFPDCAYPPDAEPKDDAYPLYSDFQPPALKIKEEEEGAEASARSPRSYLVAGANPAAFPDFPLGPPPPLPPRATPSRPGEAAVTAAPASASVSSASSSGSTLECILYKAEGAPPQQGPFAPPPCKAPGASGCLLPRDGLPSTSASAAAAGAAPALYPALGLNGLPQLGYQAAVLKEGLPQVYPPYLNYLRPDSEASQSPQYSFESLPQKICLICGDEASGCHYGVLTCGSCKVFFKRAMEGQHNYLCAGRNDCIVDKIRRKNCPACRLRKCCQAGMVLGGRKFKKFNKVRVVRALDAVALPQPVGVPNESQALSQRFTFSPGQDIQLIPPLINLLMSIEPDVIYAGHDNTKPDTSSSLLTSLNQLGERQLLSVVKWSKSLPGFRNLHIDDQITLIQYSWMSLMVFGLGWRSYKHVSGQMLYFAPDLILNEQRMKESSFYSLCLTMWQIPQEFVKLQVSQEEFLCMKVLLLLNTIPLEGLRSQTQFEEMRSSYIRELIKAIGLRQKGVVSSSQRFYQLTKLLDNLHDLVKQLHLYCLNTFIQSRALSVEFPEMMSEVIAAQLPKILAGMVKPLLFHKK

Assay [7] shares this target. In words: qHTS assay to identify small molecule antagonists of the progesterone receptor (PR) signaling pathway (AID 1346795; active = well fitted inhibition curve with a large enough effect in the signal ratio in the repeat runs, not every such curve was filed as active; the % refers to the signal ratio). The method in brief:
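PR-UAS-bla HEK293T cells carrying a UAS-driven beta-lactamase reporter were plated in medium with 2% charcoal-stripped FBS and rested 6 hr at 37C. Compounds were added with 1 nM R5020 (final) for 16 hr, then FRET substrate loaded 2 hr at room temperature.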

A short description of assay [8]: qHTS assay to identify small molecule antagonists of the progesterone receptor (PR) signaling pathway - cell viability counter screen (AID 1346798; active = well fitted curve in the direction sought with a large enough effect in the repeat runs; an effect the other way counts as inactive or inconclusive; note: nearly all actives have a fitted effect of over 50% in size; note: potency is the fitted concentration of half-maximal effect). The method in brief: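 PR-UAS-bla HEK293T cells in medium with 2% charcoal-stripped FBS were treated with compounds plus R5020 for 16 hr at 37C. Cell viability was then read by CellTiter-Glo luminescence after 30 min at room temperature in the same wells.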

Assay [9] can be described thus: qHTS assay to identify small molecule agonists of the progesterone receptor (PR) signaling pathway - cell viability counter screen (AID 1346799). Note: nearly all actives have a fitted effect of over 45% in size. A digest of the protocol: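 PR-UAS-bla HEK293T cells, 3,000 per well in medium with 2% charcoal-stripped FBS, were preincubated 6 hr at 37C, then exposed to compounds for 16 hr; viability was read as CellTiter-Glo luminescence after 30 min at room temperature.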

The nature of assay [10]: qHTS assay to identify small molecule antagonists of the TGF-beta/Smad signaling pathway - cell viability counter screen (AID 1346824; active = well fitted curve in the direction sought with a large enough effect in the repeat runs; an effect the other way counts as inactive or inconclusive; note: nearly all actives have a fitted effect of over 50% in size). The method in brief: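 Cytotoxicity counter-screen run in the same wells as the beta-lactamase Smad reporter read: CellTiter-Glo luminescence after 30 min at room temperature. HEK 293T SBE-bla cells had 5 hr compound exposure at 37 C with TGF-beta1 (0.25 ng/mL stock).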

A short description of assay [11]: qHTS assay to identify small molecule agonists of the TGF-beta/Smad signaling pathway - cell viability counter screen (AID 1346829; active = well fitted curve in the direction sought with a large enough effect in the repeat runs; an effect the other way counts as inactive or inconclusive; note: top concentration of the series differs between compounds; nearly all actives have a fitted effect of over 45% in size). The method in brief: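 Cytotoxicity counter screen: CellTiter-Glo luminescence (30 min, room temperature) measured in the SBE-bla HEK 293T reporter wells after 5 hr compound treatment at 37 C and the 2 hr substrate step.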
A short description of assay [12]: qHTS assay to identify small molecule agonists of the TGF-beta/Smad signaling pathway (AID 1346859; active = well fitted activation curve with a large enough effect in the signal ratio in the repeat runs, not every such curve was filed as active; the % refers to the signal ratio; note: series mostly up to about 77 µM). A digest of the protocol:
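HEK 293T cells stably carrying a beta-lactamase reporter driven by the Smad binding element were seeded overnight, exposed to DMSO-dissolved compounds for 5 hr at 37 C, 5% CO2, then loaded with FRET substrate for 2 hr at room temperature.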

Assay [13] has as its target Thyrotropin-releasing hormone receptor (Homo sapiens) (UniProt P34981). In words: qHTS assay to identify small molecule agonists of the thyrotropin-releasing hormone receptor (TRHR) signaling pathway (AID 1346891). Note: series mostly up to about 58 µM. A digest of the protocol:
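TRHR-expressing HEK293 cells were plated 18 h at 37 °C/5% CO2, loaded with calcium dye 2 h at 37 °C, then given compound in DMSO; fluorescence was read kinetically for 3 min at 1 s intervals.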

A short description of assay [14]: qHTS assay to identify small molecule agonists or antagonists of the thyroid stimulating hormone receptor (TSHR) signaling pathway - wild type cell line counter screen (AID 1259384). The method in brief: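 Counter screen in untransfected Hek293: compounds (15-point titration, triplicate) plus phosphodiesterase inhibitor Ro20-1724 added after 18 h plating; 30 min RT. Intracellular cAMP via competitive d2/cryptate immunoassay, 1 h incubation.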

The target in assay [15] is Thyrotropin receptor (Homo sapiens) (UniProt P16473). In words: qHTS assay to identify small molecule antagonists of the thyroid stimulating hormone receptor (TSHR) signaling pathway (AID 1259385). Note: nearly all actives have a fitted effect of over 20% in size. A digest of the protocol:
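Antagonist mode: compound-treated TSHR-expressing HEK293 cells were stimulated with 1.5 ng/mL TSH (final) in presence of Ro20-1724 for 30 min at RT. HTRF cAMP detection after 1 h; each compound tested at 15 concentrations, triplicate.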

Assay [16] has as its target Androgen receptor (Homo sapiens) (UniProt P10275). In words: qHTS assay to identify small molecule agonists of the androgen receptor (AR) signaling pathway in the presence of an antagonist (AID 1259381). Note: nearly all actives have a fitted effect of over 15% in size. The method in brief:
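MDA-kb2 cells carrying MMTV-luciferase (AR/GR responsive), 3,000 cells/well, co-treated with 3.0 uM nilutamide final. Compounds at 15 concentrations, 16 hr at 37C without CO2. Luciferase luminescence read after 30 min with ONE-Glo.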

Assay [17] has as its target Thyrotropin-releasing hormone receptor (Homo sapiens) (UniProt P34981). In words: qHTS assay to identify small molecule antagonists of the thyrotropin-releasing hormone receptor (TRHR) signaling pathway (AID 1346877; active = well fitted inhibition curve with a large enough effect in the repeat runs, not every such curve was filed as active; note: series mostly up to about 51 µM). A digest of the protocol: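 TRHR-expressing HEK293 cells loaded with calcium dye for 2 h at 37 C; compounds pre-incubated 5 min at room temperature before TRH challenge at 1 nM final. Intracellular calcium fluorescence read kinetically for 3 min; 15 concentrations in triplicate.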

The nature of assay [18]: qHTS assay to identify small molecule antagonists of the estrogen receptor beta (ER-beta) signaling pathway - cell viability counter screen (AID 1259382; active = well fitted curve in the direction sought with a large enough effect in the repeat runs; an effect the other way counts as inactive or inconclusive;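 note: HEK293T cells carrying ER-beta-UAS-bla reporter stimulated with estradiol; series mostly up to about 92 µM; nearly all actives have a fitted effect of over 55% in size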). The method in brief: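 ER-beta-UAS-bla HEK293T cells in 2% charcoal-stripped FBS medium, treated with compound plus 1 nM 17-beta-estradiol for 16 h at 37C. Viability read by CellTiter-Glo luminescence after 30 min at room temperature in the same wells.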

Values without a mark were called inactive. Inconclusive results are not listed. The source made the active and inactive calls. Unless noted, calls come from the whole dose curve.

Chain of Androgen receptor (Homo sapiens) (P10275 whole entry, looked up): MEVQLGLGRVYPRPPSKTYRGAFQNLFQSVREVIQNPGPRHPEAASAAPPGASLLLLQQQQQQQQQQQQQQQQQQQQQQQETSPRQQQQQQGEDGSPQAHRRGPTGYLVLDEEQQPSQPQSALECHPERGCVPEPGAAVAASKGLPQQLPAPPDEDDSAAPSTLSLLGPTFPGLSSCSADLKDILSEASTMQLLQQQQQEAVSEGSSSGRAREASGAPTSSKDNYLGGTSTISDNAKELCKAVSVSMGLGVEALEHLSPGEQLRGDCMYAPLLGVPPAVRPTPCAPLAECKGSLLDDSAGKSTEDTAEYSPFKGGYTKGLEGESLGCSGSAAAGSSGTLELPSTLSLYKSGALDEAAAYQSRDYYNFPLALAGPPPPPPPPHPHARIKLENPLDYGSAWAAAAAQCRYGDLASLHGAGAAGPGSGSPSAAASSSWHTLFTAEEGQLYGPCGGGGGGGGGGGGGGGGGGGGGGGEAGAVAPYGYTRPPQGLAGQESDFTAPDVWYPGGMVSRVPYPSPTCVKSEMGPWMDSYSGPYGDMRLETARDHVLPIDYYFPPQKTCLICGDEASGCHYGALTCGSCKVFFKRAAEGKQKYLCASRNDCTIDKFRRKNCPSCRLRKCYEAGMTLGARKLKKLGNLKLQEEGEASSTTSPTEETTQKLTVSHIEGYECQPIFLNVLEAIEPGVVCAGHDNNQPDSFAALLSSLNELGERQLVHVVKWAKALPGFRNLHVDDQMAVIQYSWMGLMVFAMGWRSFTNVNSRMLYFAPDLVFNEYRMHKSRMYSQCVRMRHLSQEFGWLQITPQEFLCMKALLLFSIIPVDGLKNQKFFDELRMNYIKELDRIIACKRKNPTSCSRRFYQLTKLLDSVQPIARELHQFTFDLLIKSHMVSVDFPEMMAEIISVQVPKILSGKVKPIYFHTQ
Chain of Estrogen receptor (Homo sapiens) (P03372 whole entry, looked up): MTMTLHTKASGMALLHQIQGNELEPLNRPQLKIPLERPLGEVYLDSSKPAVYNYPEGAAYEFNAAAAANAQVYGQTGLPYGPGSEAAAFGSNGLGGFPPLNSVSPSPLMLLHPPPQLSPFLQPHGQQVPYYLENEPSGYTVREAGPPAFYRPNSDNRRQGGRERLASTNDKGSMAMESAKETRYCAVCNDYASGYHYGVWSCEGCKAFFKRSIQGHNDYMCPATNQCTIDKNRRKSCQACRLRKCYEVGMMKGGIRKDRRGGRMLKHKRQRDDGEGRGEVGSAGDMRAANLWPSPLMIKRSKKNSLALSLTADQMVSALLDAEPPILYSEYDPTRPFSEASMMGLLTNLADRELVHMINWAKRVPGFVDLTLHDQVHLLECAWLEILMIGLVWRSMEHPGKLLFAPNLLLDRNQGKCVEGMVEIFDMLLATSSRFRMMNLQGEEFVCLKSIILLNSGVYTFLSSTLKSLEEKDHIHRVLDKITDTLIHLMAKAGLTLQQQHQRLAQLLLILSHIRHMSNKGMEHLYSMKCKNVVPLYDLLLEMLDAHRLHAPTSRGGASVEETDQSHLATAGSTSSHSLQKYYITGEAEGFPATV
Chain of Thyrotropin-releasing hormone receptor (Homo sapiens) (P34981 whole entry, looked up): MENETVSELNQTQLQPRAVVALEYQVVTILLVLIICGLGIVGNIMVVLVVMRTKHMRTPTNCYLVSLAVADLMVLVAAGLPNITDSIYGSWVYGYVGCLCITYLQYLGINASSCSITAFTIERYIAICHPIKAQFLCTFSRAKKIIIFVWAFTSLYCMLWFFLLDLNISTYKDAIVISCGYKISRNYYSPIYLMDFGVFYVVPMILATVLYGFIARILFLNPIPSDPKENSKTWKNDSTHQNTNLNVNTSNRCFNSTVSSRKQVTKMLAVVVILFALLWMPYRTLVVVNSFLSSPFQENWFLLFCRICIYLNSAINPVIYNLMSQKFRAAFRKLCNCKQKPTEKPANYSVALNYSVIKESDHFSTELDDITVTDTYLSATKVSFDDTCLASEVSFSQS
Chain of Thyrotropin receptor (Homo sapiens) (P16473 whole entry, looked up): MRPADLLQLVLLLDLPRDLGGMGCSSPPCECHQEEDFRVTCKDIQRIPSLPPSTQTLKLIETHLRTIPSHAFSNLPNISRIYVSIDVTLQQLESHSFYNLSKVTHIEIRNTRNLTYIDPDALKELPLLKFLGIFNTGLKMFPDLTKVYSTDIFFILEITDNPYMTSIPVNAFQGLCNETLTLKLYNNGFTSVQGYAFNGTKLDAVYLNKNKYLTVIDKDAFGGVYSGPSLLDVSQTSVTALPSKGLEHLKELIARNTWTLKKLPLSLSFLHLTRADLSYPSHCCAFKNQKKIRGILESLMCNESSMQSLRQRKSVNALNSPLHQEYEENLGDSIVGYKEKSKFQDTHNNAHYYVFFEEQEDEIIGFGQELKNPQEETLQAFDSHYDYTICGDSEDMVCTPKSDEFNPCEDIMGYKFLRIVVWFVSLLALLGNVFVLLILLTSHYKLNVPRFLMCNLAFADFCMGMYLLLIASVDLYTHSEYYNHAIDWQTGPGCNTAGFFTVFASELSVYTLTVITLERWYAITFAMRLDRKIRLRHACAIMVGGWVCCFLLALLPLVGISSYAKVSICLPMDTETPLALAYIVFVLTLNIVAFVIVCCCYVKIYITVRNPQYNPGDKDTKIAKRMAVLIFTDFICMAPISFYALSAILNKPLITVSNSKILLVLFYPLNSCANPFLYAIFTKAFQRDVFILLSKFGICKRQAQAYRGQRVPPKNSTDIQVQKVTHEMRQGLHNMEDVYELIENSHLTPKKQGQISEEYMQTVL

For the molecule `CC(=O)/C=C/C1C(C)=CCCC1(C)C` (configuration not stated), the Potency entry in assay [1], in assay [2], in assay [3], in assay [4], in assay [5] and in assay [7] was “inactive” each time. The Potency result in [8], in [9], in assay [10], in assay [11] and in assay [13] was “inactive” each time. Moreover, the molecule was called inactive in assay [6] and in assay [12].

For the molecule `OCC1CC2CC1C1CCC(CO)C21` (configuration not stated), the Potency entry in [1], in [2], in [4], in [14], in [15] and in assay [5] was “inactive” throughout. Also, the Potency result in assay [10] and in assay [11] was “inactive” each time. The call in assay [6] and in [12] was inactive. Also, the Potency in assay [8] is 27.3 µM (active).

With `Cc1cc(O)ccc1N`, in assay [1], the Potency is 17.3 µM (active). The Potency result in assay [16], in assay [4], in assay [14], in assay [9], in assay [10] and in [11] was “inactive” throughout. Moreover, the Potency result in [13] is “inactive”. Besides, the molecule was classed as inactive in assay [6], in assay [12] and in assay [17].

In the case of `O=C(O)Cc1cc(I)c(Oc2ccc(O)c(I)c2)c(I)c1`, the Potency entry in [1], in assay [2], in [18], in assay [15], in [5] and in [8] was “inactive” throughout. Moreover, the Potency entry in assay [9], in [10], in assay [11] and in assay [13] was “inactive” throughout. The molecule was called inactive in assay [6] and in [17].

Consider `O=C(NS(=O)(=O)/C=C/c1cccs1)c1ccc(F)cc1Br`, for which the Potency result in [1], in assay [3], in assay [16], in [18], in assay [4] and in assay [5] was “inactive” throughout. For the same molecule, the Potency result in [7], in [8], in assay [9], in [10], in [11] and in assay [13] was “inactive” in each case. The result in assay [6], in assay [12] and in assay [17] was inactive.

On to `O=C(O)c1cccc(N(Cc2cccnc2)c2ccc(OC(F)F)c(OC(F)F)c2)c1`, for which the Potency in assay [1] was 0.969 µM (active). The Potency entry in assay [2], in assay [16], in assay [14], in assay [15], in assay [5] and in assay [8] was “inactive” each time. Also, the Potency entry in [9], in assay [10] and in [11] was “inactive” throughout. The molecule was classed as inactive in [6].

`CN(c1nccc(=O)[nH]1)C1CCN(c2nc3ccccc3n2Cc2ccc(F)cc2)CC1`: the Potency entry in [1], in [2], in assay [18], in assay [4], in [14] and in assay [15] was “inactive” each time. Moreover, the Potency entry in [5], in assay [7], in [9], in [10], in assay [11] and in [13] was “inactive” throughout. For the same molecule, the molecule was classed as inactive in assay [6], in [12] and in assay [17].

Consider `CCCCCC/C=C/C=O`, for which the Potency entry in assay [1], in [3], in [18], in assay [5], in [7] and in assay [8] was “inactive” each time. In addition, the Potency entry in assay [9], in [10], in [11] and in [13] was “inactive” in each case. The molecule was called inactive in assay [6], in [12] and in [17].

Turning to `Nc1nc(N)c(-c2ccccc2)s1`, the Potency result in [1], in assay [2], in [3], in assay [18], in assay [5] and in assay [7] was “inactive” each time. For the same molecule, the Potency entry in assay [8], in assay [9] and in [11] was “inactive” each time. Further, the molecule was classed as inactive in assay [6] and in assay [12].

The record behind these values is PubChem BioAssay (Tox21).
